Tested on: VDR:RXRa (NR concentration 270 nM, RXRa partner concentration 90 nM)
Assay: PBM binding z-score (relative to random genomic background probes); higher = stronger binding; sequences stand for … in GC…GCGATTGACAGCGTAGAATGAAGG
Protocol: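 Protein-binding microarray (Agilent 4x180K custom design, double-stranded 60-nt probes: 5' GC cap, 34-nt variable region, 24-nt constant primer region; full probe sequence given). Purified or IVT nuclear receptor:RXRα heterodimers (3:1 NR:RXRα, mostly 270:90 nM) or homodimers were incubated for 1 h in PBS with 2% milk and no ligand, then detected with Alexa488 antibodies. Fluorescence from o1-orientation probes (~5 replicates averaged) was converted to z-scores against 500 random hg19 background probes. Variable regions are seed direct-repeat (DR0–DR5) sites, all their single-nucleotide variants and half-site ablations.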

| Sequence | PBM binding z-score |
| --- | --- |
| GCAGCTAGGTCAACTGATGGTCAGCTAAAGCTCG | 1.19 |
| GCGACTGGGGCAAAGCAGGTTACCAAAAGGTTGG | 0.136 |
| CAAACTAGGTTACCGGAAGGTCAAAGTCCGCATG | 4.16 |
| TTACCAAGGTGAGGGTCGTTGATCCCTCTGTAGA | 0.884 |
| GGAACGAGGGCATGTTGATAGCAGAGTTTGATGG | 0.929 |
| TCGAGAAGGTTACCAATGGGGCATTCAGCTTTCT | 0.778 |
| TCGAGTAGGTTACCTATGGGGCATTCAGCTTTCT | -0.0814 |
| GCTAGCAGGCCATTTGGGTCATTCAATGACGGGC | 1.56 |
| ACTAACAGGCCAAGTTTGGGTCACTCAAACAAAG | 0.973 |
| CCTACTGGGCCATTCAGAGGTCATTGCTCATATG | 3.84 |
| CCTGCTGGGCCAAAAAGGTCATTGATGCCGATAA | 4.84 |
| CAGCCTAAGTCAGGGCCAGTATAGGAGGAACGTT | -0.626 |
| ACTAGTTGGTCAGCTGAGGACACACACAATTCGG | 0.506 |
| CGTCAAAGTTCAACTAAGGTAACGTCAAGCACGC | 4.83 |
| TAGCCTAGGTGAGATCGGGCCAGTATACGCTATA | -0.592 |
| TTACCGAGGTGAGCTGAGGTCGTTGATCCAACTC | 4.51 |
| CGAACTAGGTCATCCAGGATAGTGAATACATTGA | 3.02 |
| ATCGAAAGGTCGAGGTGAGTCTAGAGAAAGGGAA | 3.21 |
| ATATGTAGGTTAGCAGGGGTCATTCAGACTAGGC | 6.33 |
| TCTAGTTGGTCAAAGGTCACACAGTCGAAATGCG | 5.68 |

| Sequence | PBM binding z-score |
| --- | --- |
| ATTTCTAGGTAACCAAGTTCAGTGAATGCCGAAC | 4.22 |
| TTACCAAGGTGCAGGTCGTTGATCCCTCTGTAGA | 0.558 |
| CGTCCAAGGTCAATGCTAGGTGAGTGAAAGCATT | 3.69 |
| TCATATAAGTAAATGCTAGGTGAAAGTCCGATCT | 0.889 |
| TAAACAGGGTCAAAGGCCAGAGTACGAATGTCGA | 4.92 |
| ATCTCTAAGTAACCAAGTTCAGTGAATGCCGAAC | 2 |
| CGCACTAGGTCAAGGACAGTGAATCTCCGCACGC | 1.28 |
| ATATGTAGGTTAGCGGGTCATTCAGTTTGCGCAT | 4.74 |
| ATCTCAAGGTAAAGTTCAGTGAAAGATCGATAGA | 1.8 |
| CCTACTCGGCCAAGGTCATTGATCAGTCAAAGCA | 3.51 |
| CCGAATAGGTTATGGGGCATTCAGGCAACGGTGA | 0.258 |
| CCGTCTGGGGCAAGGTTACCATAACGCACAGCCA | 0.236 |
| GATACAGGGTCAAGGCCAGAGCACGCGTATTGAT | 4.21 |
| CCTCCAAGGTCAAGGTCAGTGAAAGAGACTCGAA | 4.69 |
| CGAACTAGGTCAGAAGAGGACAGTGAAGGATGAT | 1.69 |
| ATATGTAGGTTACATCCGGGTCAATCAGGCTATG | 3.59 |
| ATCGAAAGGTCGAAGGTAAGTATACCCACCCGAA | 2.51 |
| TCATATAGGTAAACAGATGAAAGTCCGTAAGTTA | 1.17 |
| CCTTACGGGTCACGCCAGGTTATAGCATCGGAGT | 5.36 |
| CGAACTAGGTCATCCAGGACAGTGACTACATTGA | 4.29 |
